Data on six compounds can be found in PubChem BioAssay (EPA / NIEHS).

Active and inactive are the calls of the source. The calls were made as follows: active = hit-call score of the fitted dose curve at least 0.9, where 1 is the maximum; inactive = score below 0.9.

A word on the AC50: it is the concentration at which the activity in the assay is half-maximal.

Read-out in assay [1]: Tissue Factor, F3 (gene 2152)
Nature of the assay: BSK_CASM3C_TissueFactor: BioMAP Diversity Plus: CASM3C Assay for Tissue Factor Biomarker Activity (AID 2283052).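 Also: cell surface tissue factor protein level read by ELISA.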 The settings on record: primary human coronary artery smooth muscle cells; actives raise or lower the signal.

Read-out in assay [2]: Interferon-gamma inducible Protein 10 (IP10), CXCL10 (gene 3627)
Briefly: BSK_hDFCGF_IP10: BioMAP Diversity Plus: hDFCGF Assay for Interferon-gamma inducible Protein 10 (IP10) Biomarker Activity (AID 2283053). Conditions: primary human foreskin fibroblasts; actives raise or lower the signal. The essentials: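 IP-10 levels, quantified by ELISA, are taken from human foreskin fibroblast cultures 24 h after chemical treatment, with DMSO serving as negative control and baseline for bidirectional analysis.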

Read-out in assay [3]: Urokinase-type plasminogen activator receptor (uPAR), PLAUR (gene 5329)
Nature of the assay: BSK_CASM3C_uPAR: BioMAP Diversity Plus: CASM3C Assay for Urokinase-type plasminogen activator receptor (uPAR) Biomarker Activity (AID 2283054).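 Also: cell-surface uPAR protein level quantified by ELISA.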 The settings on record: primary human coronary artery smooth muscle cells; actives raise or lower the signal.

Read-out in assay [4]: Vascular cell adhesion molecule 1 (VCAM1), VCAM1 (gene 7412)
Briefly: BSK_CASM3C_VCAM1: BioMAP Diversity Plus: CASM3C Assay for Vascular cell adhesion molecule 1 (VCAM1) Biomarker Activity (AID 2283055).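 Also: VCAM-1 protein level quantified by ELISA on the cells.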 The settings on record: primary human coronary artery smooth muscle cells; actives raise or lower the signal.

Read-out in assay [5]: Collagen III, COL3A1 (gene 1281)
Briefly: BSK_hDFCGF_CollagenIII: BioMAP Diversity Plus: hDFCGF Assay for Collagen III Biomarker Activity (AID 2283056). Conditions: primary human foreskin fibroblasts; actives raise or lower the signal. In a few lines:
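hDFCGF primary human dermal fibroblasts; 24 h chemical exposure; collagen III by ELISA; bidirectional curve fit vs DMSO baseline (gain or loss of signal).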

Read-out in assay [6]: Epidermal growth factor receptor (EGFR), EGFR (gene 1956)
Briefly: BSK_hDFCGF_EGFR: BioMAP Diversity Plus: hDFCGF Assay for Epidermal growth factor receptor (EGFR) Biomarker Activity (AID 2283057). The settings on record: primary human foreskin fibroblasts; actives raise or lower the signal. The essentials: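 Measured by ELISA: EGFR levels on primary human foreskin fibroblasts 24 h after chemical treatment, analysed relative to DMSO with bidirectional fitting.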

Read-out in assay [7]: Interleukin-8 (IL8), CXCL8 (gene 3576)
Briefly: BSK_hDFCGF_IL8: BioMAP Diversity Plus: hDFCGF Assay for Interleukin-8 (IL8) Biomarker Activity (AID 2283058). The settings on record: primary human foreskin fibroblasts; actives raise or lower the signal. In a few lines:
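ELISA read-out of IL-8 from primary human foreskin fibroblast cultures taken 24 h after dosing; values are bidirectional fits relative to DMSO vehicle.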

A short description of assay [8]: BSK_hDFCGF_Proliferation: Cell Proliferation Assessment in the BioMAP Diversity Plus: hDFCGF Assay (AID 2283059).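 Also: curves fitted for both rise and fall of signal versus DMSO baseline.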 Conditions: primary human foreskin fibroblasts. The essentials: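 Steps: dose primary human dermal fibroblasts (foreskin); […] fix in 10% TCA; stain with 0.1% SRB; read 560 nm; fit gain or loss of signal against DMSO.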
Read-out in assay [9]: Macrophage colony-stimulating factor (MCSF), CSF1 (gene 1435)
Briefly: BSK_hDFCGF_MCSF: BioMAP Diversity Plus: hDFCGF Assay for Macrophage colony-stimulating factor (MCSF) Biomarker Activity (AID 2283060). The settings on record: primary human foreskin fibroblasts; actives raise or lower the signal. The essentials: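 ELISA read-out of M-CSF in human dermal foreskin fibroblast cultures, 24 h after chemical dosing; gain or loss of signal fitted bidirectionally relative to DMSO baseline.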

Assay [10] can be described thus: BSK_hDFCGF_SRB: Viability Assessment in the BioMAP Diversity Plus: hDFCGF Assay (AID 2283061).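 Also: cells exposed to compound for 24 h before the read.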 Conditions: primary human foreskin fibroblasts. In a few lines: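 Primary human foreskin fibroblasts; 24 h post-dose; fixed 10% TCA, stained 0.1% SRB, A560 read; total protein as overt cytotoxicity measure; curves fit bidirectionally vs DMSO control.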
Read-out in assay [11]: TIMP metallopeptidase inhibitor 1 (TIMP1), TIMP1 (gene 7076)
Briefly: BSK_hDFCGF_TIMP1: BioMAP Diversity Plus: hDFCGF Assay for TIMP metallopeptidase inhibitor 1 (TIMP1) Biomarker Activity (AID 2283062). Conditions: primary human foreskin fibroblasts; actives raise or lower the signal. In a few lines: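 ELISA readout of TIMP-1 from human dermal foreskin fibroblast cultures 24 h post-dosing. Curves were fitted in both directions against DMSO baseline, with SRB total-protein staining in parallel cultures as a cytotoxicity check.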

Read-out in assay [12]: Monokine induced gamma interferon (MIG), CXCL9 (gene 4283)
Briefly: BSK_hDFCGF_MIG: BioMAP Diversity Plus: hDFCGF Assay for Monokine induced gamma interferon (MIG) Biomarker Activity (AID 2283063). Conditions: primary human foreskin fibroblasts; actives raise or lower the signal. The essentials: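 Fibroblasts (human foreskin, primary) dosed, 24 h, MIG by ELISA; fit bidirectional vs DMSO.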

Read-out in assay [13]: Matrix Metallopeptidase 1 (MMP1), MMP1 (gene 4312)
Nature of the assay: BSK_hDFCGF_MMP1: BioMAP Diversity Plus: hDFCGF Assay for Matrix Metallopeptidase 1 (MMP1) Biomarker Activity (AID 2283064). Conditions: primary human foreskin fibroblasts; actives raise or lower the signal. In a few lines: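 Primary human foreskin fibroblasts in the hDFCGF system were dosed with test chemical, and MMP1 was measured by ELISA 24 h later. Values come from bidirectional curve fitting against the DMSO baseline.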

Read-out in assay [14]: Vascular cell adhesion molecule 1 (VCAM1), VCAM1 (gene 7412)
Nature of the assay: BSK_hDFCGF_VCAM1: BioMAP Diversity Plus: hDFCGF Assay for Vascular cell adhesion molecule 1 (VCAM1) Biomarker Activity (AID 2283065).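 As to AC50: VCAM-1 protein level quantified by ELISA after 24 h chemical exposure.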 The settings on record: primary human foreskin fibroblasts; actives raise or lower the signal. In a few lines:
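ELISA read-out of VCAM-1 on human skin fibroblasts, 24 h post-dose; gain or loss of signal fitted bidirectionally against DMSO baseline.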

Read-out in assay [15]: Plasminogen activator inhibitor-1 (PAI1), SERPINE1 (gene 5054)
Nature of the assay: BSK_hDFCGF_PAI1: BioMAP Diversity Plus: hDFCGF Assay for Plasminogen activator inhibitor-1 (PAI1) Biomarker Activity (AID 2283066). Conditions: primary human foreskin fibroblasts; actives raise or lower the signal. The essentials: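 PAI-1 levels, determined by ELISA, served as the endpoint in human foreskin fibroblast cultures exposed to compound for 24 h, with DMSO as baseline.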

Read-out in assay [16]: Intercellular Adhesion Molecule 1 (ICAM1), ICAM1 (gene 3383)
Briefly: BSK_KF3CT_ICAM1: BioMAP Diversity Plus: KF3CT Assay for Intercellular Adhesion Molecule 1 (ICAM1) Biomarker Activity (AID 2283067). The settings on record: primary human keratinocytes with fibroblasts; actives raise or lower the signal. The essentials:
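ELISA readout of ICAM-1; KF3CT human skin co-culture (keratinocytes + foreskin fibroblasts), 24 h post-dose; gain/loss fit vs DMSO baseline.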

Read-out in assay [17]: Interferon-gamma inducible Protein 10 (IP10), CXCL10 (gene 3627)
Briefly: BSK_KF3CT_IP10: BioMAP Diversity Plus: KF3CT Assay for Interferon-gamma inducible Protein 10 (IP10) Biomarker Activity (AID 2283068). Conditions: primary human keratinocytes with fibroblasts; actives raise or lower the signal. In a few lines: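 KF3CT co-culture (keratinocytes + foreskin fibroblasts), 24 h compound, IP-10 by ELISA; bidirectional fit vs DMSO baseline.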

A short description of assay [18]: BSK_KF3CT_SRB: Viability Assessment in the BioMAP Diversity Plus: KF3CT Assay (AID 2283069).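 Also: total protein by sulforhodamine B staining as a cytotoxicity measure; read 24 h after compound addition.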 The settings on record: primary human keratinocytes with fibroblasts. The essentials: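 Human primary keratinocyte plus foreskin fibroblast co-culture exposed to chemicals for 24 h. Total protein measured by 0.1% sulforhodamine B staining after 10% TCA fixation, read at 560 nm; bidirectional fitting versus DMSO baseline.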

Read-out in assay [19]: Interleukin-1 alpha (IL1a), IL1A (gene 3552)
Nature of the assay: BSK_KF3CT_IL1a: BioMAP Diversity Plus: KF3CT Assay for Interleukin-1 alpha (IL1a) Biomarker Activity (AID 2283070). The settings on record: primary human keratinocytes with fibroblasts; actives raise or lower the signal. In a few lines: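 Human keratinocyte plus foreskin fibroblast primary co-culture, sampled 24 h after chemical dosing. IL-1a measured by ELISA; responses fitted bidirectionally against DMSO baseline (negative control), so gain or loss of signal both count.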

Read-out in assay [20]: TIMP metallopeptidase inhibitor 2 (TIMP2), TIMP2 (gene 7077)
Nature of the assay: BSK_KF3CT_TIMP2: BioMAP Diversity Plus: KF3CT Assay for TIMP metallopeptidase inhibitor 2 (TIMP2) Biomarker Activity (AID 2283071). The settings on record: primary human keratinocytes with fibroblasts; actives raise or lower the signal. The essentials:
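Keratinocyte–fibroblast co-culture, 24 h exposure; TIMP-2 ELISA, DMSO-normalised bidirectional fit. Parallel SRB (0.1%, TCA-fixed, 560 nm) total-protein staining gauges cytotoxicity.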

Regarding `N[C@@H](Cc1cc(I)c(Oc2ccc(O)c(I)c2)c(I)c1)C(=O)O`, the outcome in assay [1], in assay [2], in assay [3], in assay [4], in assay [5] and in assay [6] was inactive. Besides, the outcome in [7], in assay [9], in assay [10], in [11], in assay [12] and in [13] was inactive. Besides, the outcome in assay [15], in assay [16], in [17], in assay [18] and in [19] was inactive. The AC50 in assay [8] was 8.65 µM (active); in [14] it was 6.76 µM (active).

As to `COc1c(Cl)ccc(Cl)c1C(=O)O`, the result in assay [1], in [2], in assay [3], in assay [4], in [5] and in assay [6] was inactive. Also, the result in assay [7], in assay [8], in assay [9], in [10], in [11] and in assay [12] was inactive. The result in assay [13], in assay [14], in assay [15], in assay [16], in assay [17] and in [18] was inactive. The result in assay [19] and in [20] was inactive.

For `c1ccc2[nH]c(-c3cscn3)nc2c1`, the outcome in assay [1], in [2], in assay [3], in assay [4], in assay [5] and in assay [6] was inactive. For the same compound, the result in assay [7], in [8], in assay [9], in [10], in assay [11] and in [12] was inactive. The result in assay [13], in assay [14], in assay [15], in assay [16], in [17] and in [18] was inactive. Also, the result in assay [19] and in [20] was inactive.

As to `C[C@]12C[C@H](O)[C@H]3[C@@H](CCC4=CC(=O)CC[C@@]43C)[C@@H]1CC[C@@H]2C(=O)CO`, the result in [1], in assay [2], in [3], in assay [4], in assay [5] and in assay [6] was inactive. The result in [7], in assay [8], in [10], in assay [11], in assay [12] and in assay [14] was inactive. Further, the outcome in assay [15], in assay [16], in assay [17] and in [18] was inactive. Moreover, in assay [13], the AC50 was 1.4 µM (active).

As for `c1ccc(Nc2ccccc2)cc1`, the outcome in assay [1], in [2], in [3], in assay [4], in assay [5] and in assay [7] was inactive. Besides, the outcome in assay [8], in assay [9], in assay [10], in [11], in [12] and in assay [13] was inactive. Further, the outcome in assay [14], in assay [15], in [16], in assay [17], in assay [18] and in assay [19] was inactive. In addition, the AC50 in [6] is 34.1 µM (active).

Turning to `CCOC(=O)c1ccc(O)cc1`, the outcome in assay [1], in assay [2], in [3], in assay [4], in assay [5] and in assay [6] was inactive. Further, the outcome in [7], in assay [8], in [9], in assay [10], in [11] and in assay [12] was inactive. Further, the result in [13], in [14], in assay [15], in assay [16], in assay [17] and in assay [18] was inactive. For the same compound, the outcome in assay [19] and in [20] was inactive.
